Four compounds from PubChem BioAssay (EPA / NIEHS) can be followed below.

For assay [1], the target named is Hepatocyte nuclear factor 3-beta (Homo sapiens) (UniProt Q9Y261). Briefly: ATG_FoxA2_CIS: Attagene CIS-FACTORIAL HepG2 Assay for human Forkhead box A2 (FOXA2) (AID 2282942). The note with it: HepG2 cis-reporter transcription factor activity, 24 h; actives raise or lower the signal. The procedure, abridged: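 Endogenous transcription factor activity was read in HepG2 cells carrying transiently transfected cis-promoter reporter units. After 24 h dosing, reporter mRNA was quantified by RT-PCR and capillary electrophoresis, and values fitted bidirectionally versus DMSO.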

Assay [2] concerns the target Heat shock factor protein 1 (Homo sapiens) (UniProt Q00613). Briefly: ATG_HSE_CIS: Attagene CIS-FACTORIAL HepG2 Assay for human Heat Shock Transcription Factor 1 (HSE) (AID 2282953). The note with it: HepG2 HSE cis-reporter, Attagene RNA transcription; actives raise or lower the signal. In short, it runs like this:
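HepG2 cells transfected with cis-promoter reporter units sensing endogenous transcription factor activity; reporter mRNA quantified 24 h post-dose by RT-PCR and capillary electrophoresis of 6-FAM-labelled products. Bidirectional fitting against DMSO.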

Assay [3] is described as follows: ATG_RORE_CIS: Attagene CIS-FACTORIAL HepG2 Assay for human RAR-related Orphan Receptor Element (RORE) (AID 2282959). The note with it: HepG2 Attagene cis-factorial RORE reporter, mRNA; actives raise or lower the signal. In short, it runs like this:
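Cells were HepG2 carrying transfected cis-regulated reporter constructs, dosed for 24 hours. Total RNA was reverse-transcribed and reporter cDNA amplified, fluorescently labeled and sized by capillary electrophoresis. Activity was fitted bidirectionally relative to DMSO.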

Assay [4] can be described thus: ATG_Sox_CIS: Attagene CIS-FACTORIAL HepG2 Assay for human SRY-box transcription factor (SOX) (AID 2282960). The note with it: HepG2 Attagene cis-factorial SOX reporter, mRNA; actives raise or lower the signal. The procedure, abridged:
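Transient MRTU transfection of HepG2; 24 h compound incubation; TriZol RNA, oligo(dT) RT, PCR, 6-FAM primer extension, HpaI cut, CE. Bidirectional fit, DMSO = baseline.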

Assay [5] concerns the target Transcription factor Sp1 (Homo sapiens) (UniProt P08047). As to the kind of experiment: ATG_Sp1_CIS: Attagene CIS-FACTORIAL HepG2 Assay for human Specificity Protein 1 (Sp1) (AID 2282961). As to conditions: HepG2 Sp1 cis-reporter transcription, actives raise or lower the signal. In short, it runs like this: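 Endogenous Sp1 activity was gauged in human liver HepG2 cells bearing transfected reporter units under a cis-regulating promoter. After 24 h dosing, reporter mRNA was quantified by RT-PCR with capillary electrophoresis, and activity fitted bidirectionally versus DMSO.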

The nature of assay [6]: ATG_SREBP_CIS: Attagene CIS-FACTORIAL HepG2 Assay for human Sterol Regulatory Element Binding (SREBP) (AID 2282962). The note with it: HepG2 Attagene cis-factorial SREBP reporter, mRNA; actives raise or lower the signal. In short, it runs like this:
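In this cis-format assay, HepG2 liver cells express reporters controlled by promoter elements responsive to native transcription factors. Exposure lasts 24 h; reporter mRNA fluorescence from capillary electrophoresis gives the signal, fitted bidirectionally against DMSO.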

Assay [7] addresses Signal transducer and activator of transcription 3 (Homo sapiens) (UniProt P40763). Briefly: ATG_STAT3_CIS: Attagene CIS-FACTORIAL HepG2 Assay for human Signal Transducer and Activator of Transcription 3 (STAT3) (AID 2282963). As to conditions: HepG2, Attagene cis-factorial STAT3 reporter transcription; actives raise or lower the signal. In short, it runs like this:
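Readout: fluorescent reporter mRNA fragments resolved by capillary electrophoresis. Setup: HepG2 transfected with MRTUs reporting endogenous transcription-factor activity, dosed 24 h. Gain or loss of signal fitted bidirectionally against DMSO control.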

Assay [8] is described as follows: ATG_TA_CIS: Attagene CIS-FACTORIAL HepG2 Assay for human TA Basal Promoter (AID 2282964). As to conditions: HepG2 Attagene CIS-factorial TA basal promoter reporter; actives raise or lower the signal. The procedure, abridged:
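HepG2 cells transiently transfected with multiple reporter units under cis promoter elements, reporting endogenous transcription factor activity; this endpoint tracks the TA basal promoter as background control. Reporter mRNA after 24 h dosing measured by RT-PCR/capillary electrophoresis; bidirectional fits versus DMSO.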

Assay [9] is described as follows: ATG_TCF_b_cat_CIS: Attagene CIS-FACTORIAL HepG2 Assay for human T-Cell-Factor with beta-catenin (TCF/b-cat) (AID 2282965). As to conditions: HepG2 TCF/beta-catenin cis-reporter transcription, actives raise or lower the signal. In short, it runs like this: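 HepG2 cells transiently transfected with cis-promoter-driven multiplexed reporter units; reporter mRNA measured 24 h after dosing by RT-PCR, FAM labelling, HpaI digestion and capillary electrophoresis. Bidirectional fitting relative to DMSO baseline.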

A short description of assay [10]: ATG_TAL_CIS: Attagene CIS-FACTORIAL HepG2 Assay for human TAL Basal Promoter (AID 2282966).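 Also: background control endpoint measuring basal TAL promoter reporter mRNA not a specific factor.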 The note with it: HepG2 Attagene cis-factorial TAL promoter reporter; actives raise or lower the signal. In short, it runs like this: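 Human hepatoma HepG2 cells, transfected with promoter-regulated reporter units, were treated 24 h. Reporter transcript levels, measured through RT-PCR and capillary electrophoresis, were fitted for gain or loss relative to DMSO.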

The nature of assay [11]: ATG_VDRE_CIS: Attagene CIS-FACTORIAL HepG2 Assay for human Vitamin D Receptor Element (VDRE) (AID 2282968). As to conditions: HepG2 VDRE cis-reporter transcription, actives raise or lower the signal. In short, it runs like this: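 Transient MRTU transfection of HepG2, 24 h compound exposure. Readout: reporter transcripts via RT-PCR and capillary electrophoresis, fluorescence. Bidirectional fit vs DMSO.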

In assay [12] the target is Transcriptional activator Myb (Homo sapiens) (UniProt P10242). As to the kind of experiment: ATG_Myb_CIS: Attagene CIS-FACTORIAL HepG2 Assay for human Myeloblastosis (Myb) Proto-Oncogene Transcription Factor (AID 2282986). The note with it: HepG2 Attagene CIS-FACTORIAL Myb reporter transcription; actives raise or lower the signal. In short, it runs like this:
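Steps: transfect HepG2 with cis-regulated reporter units; dose with chemical for 24 h; isolate RNA, reverse-transcribe, PCR-amplify and FAM-label reporter sequences; digest with HpaI; resolve by capillary electrophoresis. Activity fitted in both directions relative to DMSO.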

In assay [13] the target is Nuclear respiratory factor 1 (Homo sapiens) (UniProt Q16656). As to the kind of experiment: ATG_NRF1_CIS: Attagene CIS-FACTORIAL HepG2 Assay for human Nuclear Respiratory Factor 1 (NRF1) Orphan Gene (AID 2282987). As to conditions: HepG2 NRF1 cis-element reporter, Attagene multiplex; actives raise or lower the signal. In short, it runs like this:
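Fluorescence intensity of labelled reporter cDNA fragments, resolved by capillary electrophoresis, served as readout for NRF1 cis-element activity. Transiently transfected HepG2 cells were dosed for 24 hours; activity in either direction was fitted against DMSO negative control.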

A short description of assay [14]: ATG_NFI_CIS: Attagene CIS-FACTORIAL HepG2 Assay for human Nuclear Factor I (NFI) (AID 2282989). The note with it: HepG2 cis-regulatory reporter, NFI response element transcription; actives raise or lower the signal. In short, it runs like this:
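Endogenous TF activity in HepG2 cells transiently transfected with cis-element-driven multiplexed reporter units, read 24 h after dosing. Reporter mRNA quantified by RT-PCR, 6-FAM labelling, HpaI digestion and capillary electrophoresis; bidirectional fit versus DMSO.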

Assay [15] addresses Myc proto-oncogene protein (Homo sapiens) (UniProt P01106). As to the kind of experiment: ATG_Myc_CIS: Attagene CIS-FACTORIAL HepG2 Assay for human Myelocytomatosis (Myc) Proto-Oncogene Transcription Factor (AID 2282990). The note with it: HepG2, Attagene cis-reporter transcription factor activity; actives raise or lower the signal. The procedure, abridged: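 Transiently transfected HepG2 cells bearing cis-promoter reporter units for endogenous transcription factors; 24 h exposure. Reporter mRNA measured by RT-PCR, 6-FAM primer extension, HpaI cut and capillary electrophoresis; bidirectional fit relative to DMSO.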

Assay [16] is described as follows: ATG_NRF2_ARE_CIS: Attagene CIS-FACTORIAL HepG2 Assay for human Nuclear Factor Erythroid 2 Related Factor 2 (NFR2) response to Antioxidant Response Elements (ARE) (AID 2282992). As to conditions: HepG2 Attagene ARE/NRF2 reporter, transcription factor activity; actives raise or lower the signal. In short, it runs like this:
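Using transiently transfected HepG2 cells exposed for 24 h, reporter mRNA levels were determined by RT-PCR with fluorescent primer extension and capillary electrophoresis, analysed for gain or loss of signal against DMSO.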

The nature of assay [17]: ATG_Oct_MLP_CIS: Attagene CIS-FACTORIAL HepG2 Assay for human Octamer-Binding Transcription Factor (Oct) (AID 2282993). As to conditions: HepG2 Attagene cis-factorial Oct reporter, mRNA; actives raise or lower the signal. In short, it runs like this:
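HepG2 cells transiently transfected with cis-element-driven reporter transcription units (endogenous TF activity); 24 h compound exposure. Reporter mRNA quantified by RT-PCR, 6-FAM labelling, HpaI digestion and capillary electrophoresis; bidirectional fit versus DMSO baseline.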

The target of assay [18] is Cellular tumor antigen p53 (Homo sapiens) (UniProt P04637). Briefly: ATG_p53_CIS: Attagene CIS-FACTORIAL HepG2 Assay for human p53 Transcription Factor (AID 2282994). The note with it: HepG2 p53 cis-element reporter, Attagene mRNA; actives raise or lower the signal. In short, it runs like this: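 In HepG2 cells, reporter transcription units under cis-regulatory promoters were transiently introduced. Following 24 h treatment, RNA was processed to labelled, digested cDNA fragments read by capillary electrophoresis; fitting was bidirectional versus DMSO.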

The target of assay [19] is Nuclear receptor subfamily 1 group I member 2 (Homo sapiens) (UniProt O75469). Briefly: ATG_PXR_TRANS: Attagene TRANS-FACTORIAL HepG2 Assay for human Pregnane X Receptor (PXR) (AID 2283008; active = hit-call score of the fitted dose curve at least 0.9, where 1 is the maximum). In short, it runs like this: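 Multiplexed TRANS reporter panel in HepG2; this component tracks PXR-Gal4-driven reporter mRNA after 24 h dosing, measured by RT-PCR with capillary electrophoresis fluorescence, fitted against DMSO.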

Assay [20] is described as follows: ATG_XTT_Cytotoxicity: Cytotoxicity Assessment in the Attagene TRANS-FACTORIAL HepG2 Assay (AID 2283584; active = hit-call score of the fitted dose curve at least 0.9, where 1 is the maximum). The procedure, abridged: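 24 h chemical exposure of reporter-transfected HepG2; XTT signal loss vs DMSO indicates cytotoxicity.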

Results filed as inconclusive are left out. Calls of active or inactive are those of the source. The calls were made as follows, unless noted: active = hit-call score of the fitted dose curve at least 0.9, where 1 is the maximum; inactive = score below 0.9.

Signal transducer and activator of transcription 3 (Homo sapiens), sequence (P40763 whole entry, looked up, the tested form may be a part): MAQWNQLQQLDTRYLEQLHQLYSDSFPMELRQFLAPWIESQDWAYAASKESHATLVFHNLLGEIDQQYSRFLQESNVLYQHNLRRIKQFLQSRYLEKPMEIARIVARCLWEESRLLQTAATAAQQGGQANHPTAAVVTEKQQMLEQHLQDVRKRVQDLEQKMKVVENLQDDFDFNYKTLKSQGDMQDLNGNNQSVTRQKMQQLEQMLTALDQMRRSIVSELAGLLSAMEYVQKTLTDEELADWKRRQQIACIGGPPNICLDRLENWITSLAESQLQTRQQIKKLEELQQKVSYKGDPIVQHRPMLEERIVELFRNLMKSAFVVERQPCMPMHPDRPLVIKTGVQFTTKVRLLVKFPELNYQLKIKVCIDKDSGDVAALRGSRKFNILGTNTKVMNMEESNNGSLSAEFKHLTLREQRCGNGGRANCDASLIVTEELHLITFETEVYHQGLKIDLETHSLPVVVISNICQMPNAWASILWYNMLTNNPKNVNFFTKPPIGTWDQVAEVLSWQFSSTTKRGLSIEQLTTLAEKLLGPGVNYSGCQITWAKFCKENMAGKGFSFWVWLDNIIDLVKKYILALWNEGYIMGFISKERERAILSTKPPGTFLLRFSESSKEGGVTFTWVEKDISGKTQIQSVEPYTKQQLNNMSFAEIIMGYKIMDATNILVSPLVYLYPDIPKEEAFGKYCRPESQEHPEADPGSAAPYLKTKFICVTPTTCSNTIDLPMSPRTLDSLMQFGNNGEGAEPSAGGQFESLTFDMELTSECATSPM
Nuclear receptor subfamily 1 group I member 2 (Homo sapiens), sequence (O75469 whole entry, looked up, the tested form may be a part): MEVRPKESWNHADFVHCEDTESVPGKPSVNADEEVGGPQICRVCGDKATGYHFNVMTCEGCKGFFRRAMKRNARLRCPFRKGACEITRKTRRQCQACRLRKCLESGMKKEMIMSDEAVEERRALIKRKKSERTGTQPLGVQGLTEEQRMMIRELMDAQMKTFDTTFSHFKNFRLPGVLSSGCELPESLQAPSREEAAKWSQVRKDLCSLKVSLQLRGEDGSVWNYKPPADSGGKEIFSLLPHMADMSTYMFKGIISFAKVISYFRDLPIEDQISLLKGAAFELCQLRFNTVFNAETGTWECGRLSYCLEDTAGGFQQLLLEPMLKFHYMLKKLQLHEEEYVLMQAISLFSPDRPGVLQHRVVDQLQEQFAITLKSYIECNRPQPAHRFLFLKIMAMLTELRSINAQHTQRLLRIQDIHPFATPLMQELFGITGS
Transcriptional activator Myb (Homo sapiens), sequence (P10242 whole entry, looked up): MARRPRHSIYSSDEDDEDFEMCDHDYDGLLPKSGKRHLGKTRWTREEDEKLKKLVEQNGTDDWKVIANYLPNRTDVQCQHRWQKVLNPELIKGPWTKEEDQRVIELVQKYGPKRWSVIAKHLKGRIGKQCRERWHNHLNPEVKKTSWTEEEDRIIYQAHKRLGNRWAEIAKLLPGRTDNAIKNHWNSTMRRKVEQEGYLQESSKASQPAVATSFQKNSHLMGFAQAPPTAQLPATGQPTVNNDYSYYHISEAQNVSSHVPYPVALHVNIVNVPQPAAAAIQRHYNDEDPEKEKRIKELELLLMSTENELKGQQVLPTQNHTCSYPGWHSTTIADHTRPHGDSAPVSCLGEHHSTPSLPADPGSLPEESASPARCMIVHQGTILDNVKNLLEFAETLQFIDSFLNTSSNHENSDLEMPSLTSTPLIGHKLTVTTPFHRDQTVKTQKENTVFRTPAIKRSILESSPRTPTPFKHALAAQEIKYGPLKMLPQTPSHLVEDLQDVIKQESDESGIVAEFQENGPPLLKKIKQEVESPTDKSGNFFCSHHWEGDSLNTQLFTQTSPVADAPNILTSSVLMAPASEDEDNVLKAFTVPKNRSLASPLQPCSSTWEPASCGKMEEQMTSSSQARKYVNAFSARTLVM
Hepatocyte nuclear factor 3-beta (Homo sapiens), sequence (Q9Y261 whole entry, looked up): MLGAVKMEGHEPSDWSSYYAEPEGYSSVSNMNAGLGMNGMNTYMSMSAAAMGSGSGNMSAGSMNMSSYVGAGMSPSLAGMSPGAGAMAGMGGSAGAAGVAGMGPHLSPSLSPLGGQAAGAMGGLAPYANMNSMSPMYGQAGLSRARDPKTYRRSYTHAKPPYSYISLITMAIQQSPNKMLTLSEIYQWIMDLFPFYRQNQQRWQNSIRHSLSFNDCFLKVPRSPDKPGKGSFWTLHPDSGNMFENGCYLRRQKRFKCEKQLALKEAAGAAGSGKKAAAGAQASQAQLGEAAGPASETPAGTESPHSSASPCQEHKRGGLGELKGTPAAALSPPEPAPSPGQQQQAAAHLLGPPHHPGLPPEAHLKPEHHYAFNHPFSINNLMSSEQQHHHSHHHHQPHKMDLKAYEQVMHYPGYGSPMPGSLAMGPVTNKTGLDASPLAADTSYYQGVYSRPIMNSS
Myc proto-oncogene protein (Homo sapiens), sequence (P01106 whole entry, looked up): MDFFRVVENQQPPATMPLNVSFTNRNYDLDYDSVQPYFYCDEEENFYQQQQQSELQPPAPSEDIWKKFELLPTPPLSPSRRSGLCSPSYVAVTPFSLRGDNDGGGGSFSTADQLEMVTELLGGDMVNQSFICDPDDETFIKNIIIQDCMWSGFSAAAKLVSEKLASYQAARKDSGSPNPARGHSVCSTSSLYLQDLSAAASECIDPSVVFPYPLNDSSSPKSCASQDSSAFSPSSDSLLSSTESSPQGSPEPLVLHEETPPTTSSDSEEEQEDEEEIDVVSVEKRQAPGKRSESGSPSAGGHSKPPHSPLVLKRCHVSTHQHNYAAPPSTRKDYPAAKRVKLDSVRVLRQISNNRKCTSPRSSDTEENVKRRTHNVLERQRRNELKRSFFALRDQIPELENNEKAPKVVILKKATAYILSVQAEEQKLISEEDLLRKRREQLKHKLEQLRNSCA
Nuclear respiratory factor 1 (Homo sapiens), sequence (Q16656 whole entry, looked up, the tested form may be a part): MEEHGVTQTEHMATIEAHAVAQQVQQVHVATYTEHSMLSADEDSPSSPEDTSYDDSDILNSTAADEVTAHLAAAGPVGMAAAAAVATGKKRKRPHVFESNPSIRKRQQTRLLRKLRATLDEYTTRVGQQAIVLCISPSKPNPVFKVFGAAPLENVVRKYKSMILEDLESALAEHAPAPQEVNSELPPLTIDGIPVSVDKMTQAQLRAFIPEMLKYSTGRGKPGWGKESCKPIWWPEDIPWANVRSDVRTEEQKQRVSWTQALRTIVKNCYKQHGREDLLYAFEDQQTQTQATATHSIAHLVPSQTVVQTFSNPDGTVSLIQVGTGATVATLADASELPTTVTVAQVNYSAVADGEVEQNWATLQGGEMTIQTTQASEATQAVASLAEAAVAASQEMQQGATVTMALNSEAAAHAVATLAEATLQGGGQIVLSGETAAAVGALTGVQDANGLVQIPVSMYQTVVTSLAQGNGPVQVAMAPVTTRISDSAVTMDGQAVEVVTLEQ
Cellular tumor antigen p53 (Homo sapiens), sequence (P04637 whole entry, looked up, the tested form may be a part): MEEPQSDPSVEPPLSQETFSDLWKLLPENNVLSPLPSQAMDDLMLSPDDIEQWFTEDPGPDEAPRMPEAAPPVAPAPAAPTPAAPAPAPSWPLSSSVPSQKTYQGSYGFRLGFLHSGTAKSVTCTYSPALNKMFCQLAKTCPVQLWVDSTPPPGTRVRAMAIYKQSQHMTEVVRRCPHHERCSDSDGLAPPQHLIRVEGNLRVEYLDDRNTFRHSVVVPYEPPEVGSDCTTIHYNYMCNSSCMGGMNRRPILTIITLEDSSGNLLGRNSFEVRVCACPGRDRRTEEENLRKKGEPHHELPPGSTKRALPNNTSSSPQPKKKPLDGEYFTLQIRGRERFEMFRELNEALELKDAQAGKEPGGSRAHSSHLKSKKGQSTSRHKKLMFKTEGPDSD
Transcription factor Sp1 (Homo sapiens), sequence (P08047 whole entry, looked up): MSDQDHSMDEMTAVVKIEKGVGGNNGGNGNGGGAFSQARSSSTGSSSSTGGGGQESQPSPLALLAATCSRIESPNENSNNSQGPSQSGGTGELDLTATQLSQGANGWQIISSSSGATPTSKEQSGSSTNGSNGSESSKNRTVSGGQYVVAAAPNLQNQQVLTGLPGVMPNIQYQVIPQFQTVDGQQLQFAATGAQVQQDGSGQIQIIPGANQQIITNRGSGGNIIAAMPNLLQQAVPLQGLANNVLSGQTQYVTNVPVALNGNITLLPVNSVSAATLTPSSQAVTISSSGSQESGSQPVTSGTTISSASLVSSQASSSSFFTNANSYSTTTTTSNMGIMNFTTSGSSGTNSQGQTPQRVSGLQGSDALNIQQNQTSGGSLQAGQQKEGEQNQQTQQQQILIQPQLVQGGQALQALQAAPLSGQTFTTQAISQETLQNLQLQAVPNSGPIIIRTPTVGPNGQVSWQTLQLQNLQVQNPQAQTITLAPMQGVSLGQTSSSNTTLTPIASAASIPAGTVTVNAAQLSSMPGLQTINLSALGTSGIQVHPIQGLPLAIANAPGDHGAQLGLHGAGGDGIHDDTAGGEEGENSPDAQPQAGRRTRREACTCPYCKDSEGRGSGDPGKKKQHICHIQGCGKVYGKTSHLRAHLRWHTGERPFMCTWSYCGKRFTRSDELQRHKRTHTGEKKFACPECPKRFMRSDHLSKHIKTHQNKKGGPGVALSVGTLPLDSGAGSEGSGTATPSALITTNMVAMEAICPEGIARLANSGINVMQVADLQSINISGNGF
Heat shock factor protein 1 (Homo sapiens), sequence (Q00613 whole entry, looked up): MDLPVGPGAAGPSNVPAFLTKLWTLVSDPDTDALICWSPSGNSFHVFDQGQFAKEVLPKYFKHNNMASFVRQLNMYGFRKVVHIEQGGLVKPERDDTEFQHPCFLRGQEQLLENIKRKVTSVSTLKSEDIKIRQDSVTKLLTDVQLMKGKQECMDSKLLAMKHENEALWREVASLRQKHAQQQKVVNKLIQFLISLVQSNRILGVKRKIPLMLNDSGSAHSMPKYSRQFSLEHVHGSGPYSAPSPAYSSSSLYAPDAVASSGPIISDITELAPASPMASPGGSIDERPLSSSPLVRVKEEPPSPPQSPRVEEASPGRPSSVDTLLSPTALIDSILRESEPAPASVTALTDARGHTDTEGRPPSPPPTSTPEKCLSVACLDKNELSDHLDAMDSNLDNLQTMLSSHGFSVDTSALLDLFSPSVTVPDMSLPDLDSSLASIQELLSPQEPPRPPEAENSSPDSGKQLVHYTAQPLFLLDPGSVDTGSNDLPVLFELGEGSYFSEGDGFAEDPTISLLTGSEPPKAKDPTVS

Turning to `CC(C)=CCOC(=O)c1ccccc1`, the compound was called inactive in [1], in [2], in assay [3], in [4], in [5] and in [6]. For the same compound, the outcome in assay [7], in assay [8], in assay [9], in assay [10], in assay [11] and in assay [12] was inactive. Also, the compound was classed as inactive in assay [13], in [14], in assay [15], in assay [16], in assay [17] and in assay [18]. Further, the result in assay [19] and in [20] was inactive.

Turning to `O=C(O)c1ccccc1C(=O)O`, the compound was called inactive in [1], in [2], in [3], in [4], in assay [5] and in [6]. Moreover, the outcome in [7], in [8], in [9], in assay [10], in assay [12] and in assay [13] was inactive. Also, the call in [14], in [15], in [16], in assay [17], in assay [18] and in [20] was inactive.

`O=C1CCCCCCCCCCCCCC1`: the compound was classed as inactive in assay [1], in assay [3], in [4], in [6], in assay [7] and in assay [8]. Moreover, the compound was called inactive in [9], in assay [10], in assay [11], in assay [12], in assay [13] and in [14]. In addition, the compound was called inactive in assay [17], in assay [18] and in assay [20]. Further, the concentration at half-maximal activity (AC50) in [2] was 62.1 µM (active); in [5], 47.6 µM (active); in assay [15], 23.6 µM (active); in [16], 32.6 µM (active); in [19], 26.6 µM (active).

For the compound `CC(C)CC(=O)CC(C)CC(C)C` (stereo unspecified), the call in assay [1], in assay [2], in assay [3], in [4], in [5] and in assay [6] was inactive. Further, the call in assay [7], in assay [8], in [9], in assay [10], in assay [12] and in assay [13] was inactive. The compound was called inactive in [14], in assay [15], in assay [17], in assay [18] and in [19]. In addition, in [16], the AC50 is 116 µM (active).
